Data reported in PubChem BioAssay AID2685 (National Center for Advancing Translational Sciences (NCATS), 2010).
The campaign covered roughly 320,000 compounds. About 2,100 (0.66%) were called active. About 53% were inconclusive and are not listed. Calls come from the whole dose curve; as a rule, active = well fitted inhibition curve with a large enough effect in the signal ratio, with a control signal flat (not every such curve was filed as active); inconclusive = small, poorly fitted or top-dose-only effect, or effect the other way, or a change in a side signal; inactive = flat fitted curve, though single readings scatter; the % refers to the signal ratio. The list comes from a sample in which actives are over-represented; it also holds similar structures and randomly drawn compounds.

Assay: qHTS Assay for Lipid Storage Modulators in Drosophila S3 Cells;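 for cell number change: cells counted by Cell Tracker Red CMTPX staining in the red channel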; for lipid storage change, negative = inhibition: % is set by controls: 0 for no effect and ±100 for the full control effect
Details: BODIPY lipid droplet fluorescence, 18-24 h, cells fed with added oleic acid; cell number change: measured here: cell count max response; series mostly up to 46.1 µM; lipid storage change, negative = inhibition: at the top concentration
Outline: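 Laser-scanning cytometry quantifies lipid droplet accumulation (500–530 nm total intensity; droplet/cell object ratio) in oleic acid-fed (400 uM added) Drosophila S3 cells treated with a concentration series. 20 uM Triacsin C defined 100% inhibition.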
Potency is the fitted concentration of half-maximal effect.

Row | Compound | lipid storage change, negative = inhibition | cell number change [%] | outcome | Potency
1 | COc1cc(C(=O)NC(C)c2ccc(S(N)(=O)=O)cc2)ccc1OCC(=O)N1CCOCC1 (stereo not drawn) | 29.2% (inactive) | 9.66 | – | –
2 | O=C(OC(C(=O)Nc1ccc(Cl)cc1C(F)(F)F)c1ccccc1)C1=COCCO1 (stereo not drawn) | 6% (inactive) | -1.65 | – | –
3 | COc1ccc(CCNC(=O)CN(Cc2ccc(Cl)cc2)S(C)(=O)=O)cc1OC | – | 5.74 | inactive | –
4 | CCn1c2ccccc2c2cc(NC(=O)CN(C)CC(=O)Nc3ccc(N4CCOCC4)cc3)ccc21 | -0.511% [at 9.22 µM] (inactive) | -4.9 | – | –
5 | O=C(O)CC12CC3CC(C1)CC(n1ncc(NCc4ccc5c(c4)OCO5)c(Cl)c1=O)(C3)C2 | 2.72% (inactive) | 16.3 | – | –
6 | COc1ccc(CNC(=O)CN(Cc2ccc(Cl)cc2)S(=O)(=O)c2ccccc2)cc1 | – | 26.1 | – | 20.6 µM (active)
7 | O=C(NN(C(=O)C1CC1)c1nc2ccccc2s1)C1CC1 | 0.109% (inactive) | 4.43 | – | –
8 | Cc1ccccc1COC(=O)c1nn(-c2ccccc2)nc1N | – | 3.63 | inactive | –
9 | COc1cccc(NC(=O)Nc2ccc3c(c2)nc(C)n3C)c1 | 1.42% (inactive) | -12.3 | – | –
10 | COc1cccc(NC(=S)N2CCN(C(c3ccccc3)c3ccccc3)CC2)c1 | – | – | inactive | –
11 | COc1ccc(N2CCCC2)c(NC(=O)c2ccc([N+](=O)[O-])o2)c1 | – | 16.1 | – | 10.3 µM (active)
12 | CCC1C(=O)N=C(SCC(=O)Nc2ccccc2)NC1=O (stereo not drawn) | 5.42% (inactive) | 7.84 | – | –
13 | CN1CCN(C2CCN(Cc3ccc(O)c4ncccc34)CC2)CC1 | 9.86% (inactive) | 8.98 | – | –
14 | Cc1cc(C)c(S(=O)(=O)/N=C2\C=C(Nc3ccc(C(=O)O)cc3)C(=O)c3ccccc32)c(C)c1 | – | 11.7 | – | 0.92 µM (active)
15 | COC(=O)c1cc2c(N)c(C(=O)c3ccccc3)sc2nc1C(OC)OC | 6.49% (inactive) | -8.65 | – | –
16 | CCN1C(=O)[C@H]2[C@@H](c3ccc(-c4ccc(OC)cc4)cc3)N[C@@](CC(C)C)(C(=O)OC)[C@H]2C1=O | -25.2% (inactive) | 12.8 | – | –
17 | O=S(=O)(Nc1ccc(-n2cnnn2)cc1)c1ccc(Cl)cc1 | 0.143% (inactive) | -6.89 | – | –
18 | CCN(CC)C(=O)COC(=O)c1ccc(O)cc1 | – | 4.39 | – | 20.6 µM (active)
19 | c1ccc(-c2csc3ncnc(NCC4COc5ccccc5O4)c23)cc1 (stereo not drawn) | – | -33.8 | – | 1.84 µM (active)
20 | O=C(NCCCn1ccnc1)C(=O)NCC1OCCN1S(=O)(=O)c1ccc(Br)cc1 (stereo not drawn) | 5.76% (inactive) | -6.41 | – | –
21 | O=C(Sc1ccccc1)c1cccc(Cn2cc(C(F)(F)F)ccc2=O)c1 | 2.79% (inactive) | 1.6 | – | –
22 | Cc1ccc(-n2c(SCC(=O)NNC(=S)Nc3ccccc3)nc3ccccc3c2=O)cc1 | 5% (inactive) | 9.73 | – | –
23 | CCN(c1ccccc1)S(=O)(=O)c1c[nH]c2ccc([N+](=O)[O-])cc12 | – | -8.56 | – | 5.8 µM (active)
24 | CCOC(=O)c1c(O)c(O)c(C(=O)OCC)n1-c1ccccc1 | -6.73% (inactive) | 6.34 | – | –

Row | Compound | lipid storage change, negative = inhibition | cell number change [%] | outcome | Potency
25 | C=CCNC(=O)/C(=C\c1ccc([N+](=O)[O-])cc1)NC(C)=O | -2.27% (inactive) | – | – | –
26 | CCOC(=O)C1CCN(Cc2ccc(OC)c(OCc3ccccc3)c2)CC1 | -14.2% (inactive) | -8.13 | – | –
27 | COc1cccc(OC)c1C(=O)NC(C)c1ccccc1 (stereo not drawn) | 2.45% (inactive) | 0.137 | – | –
28 | CCCCn1c(N)c(N(CC)C(=O)C2CCCC2)c(=O)[nH]c1=O | 1.39% (inactive) | 14.7 | – | –
29 | CCOC(=O)C1CCCCN1Cc1ccc(C(F)(F)F)cc1 (stereo not drawn) | – | -25.6 | – | 6.51 µM (active)
30 | O=C(NCc1ccc2c(c1)OCO2)C1CCCN(S(=O)(=O)c2cccnc2)C1 (stereo not drawn) | 10.6% (inactive) | 9.61 | – | –
31 | CCCOc1ccc(N2C(=O)CC(NCCc3ccc(S(N)(=O)=O)cc3)C2=O)cc1 (stereo not drawn) | 1.73% (inactive) | 11.4 | – | –
32 | CCOC(=O)N1CCN(C(=O)c2ccc(CNS(=O)(=O)c3ccc(OC)cc3)cc2)CC1 | 3.37% (inactive) | – | – | –
33 | O=C(NNc1nc2c(F)cccc2s1)C1COc2ccccc2O1 (stereo not drawn) | – | – | inactive | –
34 | O=C(CSc1ncnc2scc(-c3ccc(F)cc3)c12)c1ccc2c(c1)OCCO2 | 8.68% (inactive) | 7.81 | – | –
35 | CCC(C)(C)n1nnnc1C(c1cc2cc(C)cc(C)c2[nH]c1=O)N1CCCC1 (stereo not drawn) | 8.01% (inactive) | 6.4 | – | –
36 | CCOC(=O)c1ccc(NC(=O)CCc2nc(-c3ccc(C)cc3)no2)cc1 | – | – | inactive | –
37 | COc1cc(OC)c(NC(=O)C(=O)CC(=O)c2ccc(C)cc2C)cc1Cl | – | -12.6 | inactive | –
38 | O=C(CSc1nc2ccccc2s1)Nc1ccc(Cl)c(C(=O)O)c1 | 2.06% (inactive) | 18.4 | – | –
39 | COc1ccc([N+](=O)[O-])cc1NC(=S)NC(C)=O | -18.5% (inactive) | 0.615 | – | –
40 | O=C(NC(=S)Nc1ccc(S(=O)(=O)Nc2nccs2)cc1)c1ccc(Br)o1 | – | – | inactive | –
41 | Nc1c(Cl)cc(C2=NCCn3c2c2ccc([N+](=O)[O-])cc2[n+]3[O-])cc1Cl | – | -13.5 | inactive | –
42 | COc1ccccc1C(=O)Nc1ccc(C(=O)N2CCCCC2)cc1 | -8.52% (inactive) | -10.6 | – | –
43 | CCN(CC)C(=O)C(Oc1ccc(S(=O)(=O)N2CCCC2)cc1[N+](=O)[O-])c1ccccc1 (stereo not drawn) | -2.31% (inactive) | 3.42 | – | –
44 | COc1cc(NC(=O)c2ccc([N+](=O)[O-])o2)ccc1NC(=O)c1ccco1 | – | -26.2 | – | 8.2 µM (active)
45 | Nc1ccccc1C(=O)NNc1c2ccccc2nc2ccccc12 | -6.09% (inactive) | -7.95 | – | –
46 | Cc1ccc(NC(=O)c2sccc2C)cc1[N+](=O)[O-] | – | 7.44 | – | 8.2 µM (active)
47 | COc1ccccc1C(=O)N1CCN(Cc2nc(CC3CC3)no2)CC1 | -0.676% (inactive) | 10.8 | – | –
